PubChem BioAssay (NCI)
“And” between values parts separate entries of the source, which are not always exact repeats. Identical values can stand only once. This is part of a sample that, as a whole, favours compounds with a hit. Of some 83,000 tested, about 20% had one in any assay.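 How to read the values: 0–100, growth inhibition (40 = 60% inhibited); 0, no net growth; -100 to 0, cell death (-40 = 40% of starting cells died; -100 = all dead).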 The source made the active and inactive calls. The calls were made as follows: active = growth percent below 10; inactive = the rest.

Columns and labels:
Assay in all cases: NCI-60 one-dose screen, 48 h (100 = growth as untreated, 0 = no growth, -100 = all killed)
Settings in all cases: 10 µM unless noted
[1] = tested on: DU-145 prostate
[2] = tested on: K-562 leukemia
[3] = tested on: MALME-3M melanoma
[4] = tested on: MDA-MB-231 breast
[5] = tested on: RXF 393 renal
[6] = tested on: SF-268 CNS
[7] = tested on: SF-295 CNS
[8] = tested on: SF-539 CNS
[9] = tested on: UACC-257 melanoma
[10] = tested on: M14 melanoma

Measured: growth

CCC(=O)c1cc(C(=O)OC)c2ccc3c4ccccc4ccc3n12
inactive: [1] 93.5% | [2] 91.5% | [3] 71.9% | [4] 69.9% | [5] 82.1% | [6] 89.3% | [7] 77.6% | [8] 88.2% | [9] 99.7% | [10] 105%

Nc1nn2c(-c3cc4cc(Br)ccc4oc3=O)ccnc2c1N=Nc1ccc(S(N)(=O)=O)cc1
active: [4] -8.56%
inactive: [1] 99.7% | [2] 53.9% | [3] 70.5% | [5] 87.1% | [6] 78.5% | [7] 62.2% | [8] 55.1% | [9] 101% | [10] 62.2%

COc1cc2cc(C(=O)N3C[C@@H](CCl)c4c3cc(OC(=O)N(CCC(=O)N3CCN(C)CC3)[C@H]3CCSSC3)c3ccccc43)[nH]c2c(OC)c1OC
active: [1] -10.5% | [2] -8.96% | [3] -96.7% | [4] -74.8% | [5] -94.5% | [6] -10.3% | [7] -65.9% | [8] -80.3% | [9] -61.9% | [10] -77.2%

Cc1ccc(Cl)cc1NC(=O)Nc1nc2ccc([N+](=O)[O-])cc2s1
inactive: [1] 18.6% | [6] 27.5%
active: [2] 1.86% | [3] -24.4% | [4] -42.2% | [5] -22.7% | [7] -45.4% | [8] -33.9% | [9] -20.9% | [10] -33.5%

COc1ccc(S(=O)(=O)Nc2ccc(-c3ccc4c(c3)NC(=O)/C4=C\c3ccc[nH]3)cc2)cc1OC
active: [3] -16.2% | [4] -46.1% | [5] -23% | [8] -46.5% | [9] -10.7% | [10] 0.851%
inactive: [1] 10.4% | [2] 28.7% | [6] 65% | [7] 56.1%

O=C(CSc1nc2sc3c(c2c(=O)n1-c1ccc(Cl)cc1)CCCC3)N/N=C/C=C/c1ccccc1
inactive: [1] 26.7% | [2] 19.4% | [6] 55.1% | [7] 12%
active: [3] -97% | [4] -69.4% | [5] -67.1% | [8] -35.2% | [9] 1.05% | [10] -65.9%

CC(C)(C)OC(=O)N1CCC2(CC1)Oc1ccccc1[C@H]1CC(c3ccc(Br)cc3)=NN12
inactive: [1] 93.1% | [2] 36.1% | [3] 90% | [4] 63% | [5] 86.2% | [6] 55.9% | [7] 52.5% | [8] 88.8% | [9] 99.3% | [10] 87.3%

O=C(CSc1nnc(-c2ccc(-c3nc4ccc(Cl)cc4[nH]3)cc2)o1)Nc1ccc(Cl)cc1
inactive: [2] 11.2% | [7] 27.6%
active: [1] 6.16% | [3] -23.8% | [4] -51.5% | [5] -49% | [6] 8.68% | [8] -95.3% | [9] 3.38% | [10] 1.01%

COc1ccc(/C=C/c2nc3ccccc3n3c(-c4cccc([N+](=O)[O-])c4)nnc23)cc1
active: [1] -18% | [2] 5.5% | [3] -69.7% | [4] 1.23% | [5] -85.2% | [6] -16.4% | [8] -86.5% | [9] -48.9% | [10] -77.4%
inactive: [7] 12.4%

NCCCCn1c(SCCc2c[nH]c3ccccc23)nnc1-c1ccc2ccccc2n1
inactive: [1] 42.8% | [6] 42.4%
active: [2] -35.4% | [3] -99.4% | [4] -83.7% | [5] -38.3% | [7] -83.4% | [8] -99% | [9] -89.8% | [10] -90.1%

CS(=O)(=O)Nc1cccc(-n2c(COc3ccc(OC(F)(F)F)cc3)nc3ccccc32)c1
inactive: [1] 105% and 121% | [2] 82.2% and 107% | [3] 89.6% and 102% | [4] 92.4% and 110% | [5] 85.8% and 110% | [6] 90% and 113% | [7] 92.7% and 100% | [8] 81.1% and 105% | [9] 106% and 109% | [10] 114% and 107%

COc1ccc2[nH]c(O)c(N=Nc3nc(-c4ccccc4)cs3)c2c1
inactive: [1] 34.6% | [2] 28.9% | [3] 22.5% | [4] 60.1% | [6] 17.1% | [9] 59.3% | [10] 55.6%
active: [5] 4.35% | [7] -8.96% | [8] -11.9%

CC(=O)C[n+]1cccc2c3ccccc3ccc21
inactive: [1] 105% | [2] 69% | [3] 63.5% | [4] 85.7% | [5] 46.3% | [6] 66.5% | [7] 93.9% | [8] 89.6% | [9] 48.8% | [10] 98.7%

O=C(OCCOCCO)N(c1cccc(Br)c1)c1nc(SCCN2CCOCC2)nc2c1cnn2CC(Cl)c1ccc(Br)cc1 (stereo not given)
inactive: [1] 41.3%
active: [2] 2.12% | [3] -29.1% | [4] 1.49% | [5] -30% | [6] 5.17% | [7] -66.6% | [8] -25.2% | [9] 2.33% | [10] -14.1%

CC1CCc2c(sc3nc(SCC(=O)c4cccc(Br)c4)n(-c4ccccc4)c(=O)c23)C1 (stereo not given)
inactive: [1] 20.3% | [2] 43.3% | [3] 97.5% | [4] 32.3% | [5] 90.9% | [6] 64.9% | [7] 47.2% | [8] 18.3% | [9] 91.1% | [10] 55.4%

O=C(c1ccc(O)cc1)C1[C@H](c2ccc(Cl)cc2)[C@@H](c2ccccc2)NC12C(=O)Nc1ccc(Br)cc12 (stereo not given in full)
active: [2] -41.7% | [3] -49% | [4] -79.4% | [5] -85.9% | [6] 3.93% | [7] -60.8% | [8] -37.5% | [10] -56.8%
inactive: [1] 13.4% | [9] 65.9%

Cn1cc(-c2cc3nc(-c4c[nH]c5ccccc45)cc(N)n3n2)c2ccccc21
active: [2] -7.67% | [3] -92.8% | [4] -93.2% | [7] -61.2% | [8] -97.4% | [9] -88.4% | [10] -60.5%
inactive: [1] 11.6% | [5] 82.7% | [6] 77.1%

Cn1cc(-c2cc(N)n3nc(-c4c[nH]c5ccc(Cl)cc45)cc3n2)c2cccnc21
active: [1] -87.6% | [2] -24.9% | [3] -92.3% | [4] -82.3% | [5] -73.4% | [6] -47.4% | [7] -92.6% | [8] -95.6% | [9] -85.5% | [10] -90.5%

Cc1ccc(C2CC(c3ccc(NC(=O)Nc4ccccc4)cc3)=NN2c2ccc(S(N)(=O)=O)cc2)cc1 (stereo not given)
active: [1] -76.2% | [2] 6.16% | [3] -96.5% | [4] -90.8% | [5] -91.3% | [6] -74.5% | [7] -71.2% | [8] -99.3% | [9] -71.6% | [10] -73.2%

Cc1ccc(C(=O)C[n+]2cccc3c4ccccc4ccc32)cc1
active: [2] 8.04% | [5] 5.94% | [9] 5.16%
inactive: [1] 35.7% | [3] 10.4% | [4] 24.2% | [6] 42.8% | [7] 23.4% | [8] 25.5% | [10] 17.6%

COc1ccc(NC(=O)N/N=C/c2c[nH]c3ccccc23)cc1
active: [8] -13.6%
inactive: [1] 27.6% | [2] 17.8% | [3] 61.9% | [4] 44.7% | [5] 20.2% | [6] 55.7% | [7] 16.4% | [9] 72.9% | [10] 29.7%

Fc1ccc(N2CC(Cn3c(C(F)(F)F)cc4c(Cl)ncnc43)C2)c(F)c1
inactive: [3] 89.7% | [7] 87.8% | [8] 50.2% | [9] 11.4%
active: [1] -6.58% | [2] -57% | [4] -81.9% | [5] -51.1% | [6] -42% | [10] -60.9%

Cc1oc(-c2ccccc2)nc1CN[C@@H]1C[C@@H]2C[C@H]([C@H]1C)C2(C)C
inactive: [1] 65.5% | [2] 11.6% | [4] 35.2% | [6] 80.8% | [7] 11% | [8] 14.8%
active: [3] -61.7% | [5] -78.7% | [9] 8.4% | [10] -63.1%

Cn1cc(-c2cc(N)n3nc(-c4c[nH]c5ccc(Cl)cc45)cc3n2)c2cc(Br)cnc21
active: [1] -71.6% | [2] -63.7% | [3] -79.1% | [4] -73.4% | [5] -70.4% | [6] 9.71% | [7] -50.9% | [8] -91.1% | [9] -55% | [10] -92.4%

O=C(NNC(=S)NCCc1ccccc1)c1ccc(OCc2nc3ccc(Cl)cc3[nH]2)cc1
inactive: [1] 79.4% | [2] 29.6% | [3] 65.5% | [4] 95.5% | [5] 93% | [6] 70.4% | [7] 61.4% | [8] 84.3% | [9] 79.9% | [10] 93.9%

CN(C(=O)CN1C(=O)/C(=C/c2ccco2)SC1=S)C1CCS(=O)(=O)C1 (stereo not given)
inactive: [1] 103% | [2] 85.1% | [3] 97.1% | [4] 108% | [5] 108% | [6] 93.9% | [7] 104% | [8] 104% | [9] 96.4% | [10] 94.6%
